In ChEMBL document CHEMBL4303122, “Identification of potential treatments for COVID-19 through artificial intelligence-enabled phenomic analysis of human cells infected with SARS-CoV-2” (2020):
In all, about 1,600 compounds were measured (“Hit score”: median about 0.13, highest 2% from about 0.46 on). The list comes from a sample in which the highest values are over-represented; it also holds similar structures and randomly drawn compounds.

The compounds below were run on SARS-CoV-2 (assay: Antiviral activity against SARS-CoV-2 (USA-WA1/2020 strain) measured by imaging in HRCE cells at MOI 0.4 after 96 hrs (reported as hit score from 0-1 for on-disease vs off-disease activity: scores >0.6 considered hits)).
Assay type: functional, Homo sapiens

Row | Structure (SMILES) | Hit score
1 | CO[C@H]1C[C@@H]2CC[C@@H](C)[C@@](O)(O2)C(=O)C(=O)N2CCCC[C@H]2C(=O)O[C@H]([C@H](C)C[C@@H]2CC[C@@H](OC(=O)C(C)(CO)CO)[C@H](OC)C2)CC(=O)[C@H](C)/C=C(\C)[C@@H](O)[C@@H](OC)C(=O)[C@H](C)C[C@H](C)/C=C/C=C/C=C/1C [TEMSIROLIMUS] | 0.4599
2 | CCCN1CC(NS(=O)(=O)N(CC)CC)CC2Cc3c(O)cccc3CC21 (stereo unspecified) [QUINAGOLIDE] | 0.09123
3 | C=C1CC[C@H](O)C/C1=C/C=C1\CCC[C@]2(C)[C@@H]([C@H](C)CCCC(C)C)CC[C@@H]12 [CHOLECALCIFEROL] | 0.2186
4 | CC1(C)S[C@@H]2[C@H](NC(=O)COc3ccccc3)C(=O)N2[C@H]1C(=O)O [PENICILLIN V] | 0.002553
5 | Cc1cn(-c2cc(NC(=O)c3ccc(C)c(Nc4nccc(-c5cccnc5)n4)c3)cc(C(F)(F)F)c2)cn1 [NILOTINIB] | 0.4816
6 | CCCCC(C)(O)C/C=C/[C@H]1[C@H](O)CC(=O)[C@@H]1CCCCCCC(=O)OC (stereo partly drawn) [MISOPROSTOL] | -0.07952
7 | CC(C)(C)C(=O)OCC(=O)[C@H]1CC[C@H]2[C@@H]3CCC4=CC(=O)CC[C@]4(C)[C@H]3CC[C@]12C [DESOXYCORTICOSTERONE PIVALATE] | 0.2223
8 | C=CC[C@@H]1/C=C(\C)C[C@H](C)C[C@H](OC)[C@H]2O[C@@](O)(C(=O)C(=O)N3CCCC[C@H]3C(=O)O[C@H](/C(C)=C/[C@@H]3CC[C@@H](O)[C@H](OC)C3)[C@H](C)[C@@H](O)CC1=O)[C@H](C)C[C@@H]2OC [TACROLIMUS ANHYDROUS] | 0.3285
9 | Cc1cccc(C)c1NC(=O)CN1CCN(CCCC(c2ccc(F)cc2)c2ccc(F)cc2)CC1 [LIDOFLAZINE] | 0.2006
10 | CO[C@H]1C[C@@H]2CC[C@@H](C)[C@@](O)(O2)C(=O)C(=O)N2CCCC[C@H]2C(=O)O[C@H]([C@H](C)C[C@@H]2CC[C@@H](O)[C@H](OC)C2)CC(=O)[C@H](C)/C=C(\C)[C@@H](O)[C@@H](OC)C(=O)[C@H](C)C[C@H](C)/C=C/C=C/C=C/1C [SIROLIMUS] | 0.6828
11 | Cc1nccn1CCC(C(N)=O)(c1ccccc1)c1ccccc1 [IMIDAFENACIN] | 0.008612
12 | Cc1c(O)cccc1C(=O)N[C@@H](CSc1ccccc1)[C@H](O)CN1C[C@H]2CCCC[C@H]2C[C@H]1C(=O)NC(C)(C)C | 0.1621
13 | N=C(NCCCCCCNC(=N)NC(=N)Nc1ccc(Cl)cc1)NC(=N)Nc1ccc(Cl)cc1 [CHLORHEXIDINE] | 0.08739
14 | CCCCC(F)(F)[C@@]1(O)CC[C@H]2[C@@H](CC(=O)[C@@H]2CCCCCCC(=O)O)O1 [LUBIPROSTONE] | 0.08446
15 | C#C[C@]1(OC(C)=O)CC[C@H]2[C@@H]3CCC4=CC(=O)CC[C@@H]4[C@H]3CC[C@@]21C [NORETHINDRONE ACETATE] | 0.06494
16 | CN1CC(=O)N2[C@H](c3ccc4c(c3)OCO4)c3[nH]c4ccccc4c3C[C@@H]2C1=O | 0.2898
17 | Nc1ncnc2c1ncn2[C@@H]1O[C@H](CO)[C@@H](O)[C@@H]1O [VIDARABINE] | -0.02251
18 | O=[N+]([O-])/N=C1\NCCN1Cc1ccc(Cl)nc1 [IMIDACLOPRID] | 0.158
19 | CCC(CC)COC(=O)[C@H](C)N[P@](=O)(OC[C@H]1O[C@@](C#N)(c2ccc3c(N)ncnn23)[C@H](O)[C@@H]1O)Oc1ccccc1 | 0.9631
20 | CCCCc1oc2ccc(NS(C)(=O)=O)cc2c1C(=O)c1ccc(OCCCN(CCCC)CCCC)cc1 [DRONEDARONE] | 0.03796
21 | CCCCc1cc2ccccc2c(OCCN(C)C)n1 [DIMETHISOQUIN] | 0.1395
22 | O=C(Nc1c(Cl)cncc1Cl)c1ccc(OC(F)F)c(OCC2CC2)c1 [ROFLUMILAST] | 0.1334
23 | CC(C)(C)NC[C@H](O)COc1cccc2c1CCCC2=O [LEVOBUNOLOL] | 0.1851

Row | Structure (SMILES) | Hit score
24 | COc1ccc(CN2CCN(C(c3ccc(F)cc3)c3ccc(F)cc3)CC2)c(OC)c1OC [LOMERIZINE] | -0.04979
25 | CC(C)OC(=O)CCC/C=C\C[C@@H]1[C@@H](/C=C/C(F)(F)COc2ccccc2)[C@H](O)C[C@@H]1O [TAFLUPROST] | 0.14
26 | CC(C)(C)NC[C@H](O)COc1ccccc1C1CCCC1 [PENBUTOLOL] | 0.4905
27 | CC[C@@H](CO)NC(=O)[C@@H]1C=C2c3cccc4[nH]cc(c34)C[C@H]2N(C)C1 [METHYLERGONOVINE] | 0.219
28 | O=C1[C@H]2CCCC[C@H]2C(=O)N1CCCCN1CCN(c2nsc3ccccc23)CC1 [PEROSPIRONE] | 0.1455
29 | CC[C@H](Nc1ncnc2[nH]cnc12)c1nc2cccc(F)c2c(=O)n1-c1ccccc1 [IDELALISIB] | 0.4259
30 | C[N+]1(CC2CC2)[C@@H]2C[C@@H](OC(=O)[C@H](CO)c3ccccc3)C[C@H]1[C@@H]1O[C@@H]12 (stereo partly specified) [CIMETROPIUM] | 0.08586
31 | OC(CCN1CCCCC1)(c1ccccc1)c1ccccc1 [PRIDINOL] | 0.1349
32 | CC(C)OC(=O)[C@H](C)N[P@@](=O)(OC[C@H]1O[C@@H](n2ccc(=O)[nH]c2=O)[C@](C)(F)[C@@H]1O)Oc1ccccc1 | 0.2594
33 | O=C(O)[C@@H]1CCCN1 [PROLINE] | 0.14
34 | COc1cc2nccc(Oc3ccc(NC(=O)Nc4cc(C)on4)c(Cl)c3)c2cc1OC [TIVOZANIB] | 0.1611
35 | O=C(O)c1ccc(NC(=O)[C@H](Cc2ccc(O)cc2)NC(=O)c2ccccc2)cc1 [BENTIROMIDE] | 0.2686
36 | CCCOC(C(=O)OC1CCN(C)CC1)(c1ccccc1)c1ccccc1.Cl | 0.3138
37 | CC(C)(C)NCC(O)COc1cccc2c1CCC(=O)N2 (stereo not drawn) [CARTEOLOL] | 0.1646
38 | COc1ccc(NC(=O)c2ccc(C(=N)N(C)C)cc2)c(C(=O)Nc2ccc(Cl)cn2)c1 [BETRIXABAN] | 0.004778
39 | C[C@H](Nc1ncnc2nc[nH]c12)c1cc2cccc(Cl)c2c(=O)n1-c1ccccc1 [DUVELISIB] | 0.6035
40 | C=C1CC[C@H](O)C/C1=C/C=C1\CCC[C@]2(C)[C@@H]([C@H](C)CCCC(C)(C)O)CC[C@@H]12 [CALCIFEDIOL ANHYDROUS] | 0.4579
41 | CC(C)COc1ccc(CNC(=O)N(Cc2ccc(F)cc2)C2CCN(C)CC2)cc1 [PIMAVANSERIN] | -0.09171
42 | Sc1ncnc2nc[nH]c12 [MERCAPTOPURINE ANHYDROUS] | 0.2212
43 | C#C[C@]1(O)CC[C@H]2[C@@H]3CCC4=Cc5oncc5C[C@]4(C)[C@H]3CC[C@@]21C [DANAZOL] | 0.2899
44 | Cc1c(Cl)c(C)[n+]([O-])c(Cl)c1-c1noc(-c2cc(O)c(O)c([N+](=O)[O-])c2)n1 [OPICAPONE] | -0.07412
45 | O=c1ncnc2n([C@H]3O[C@@H](CO)[C@H](O)[C@@H]3O)[nH]cc1-2 [ALLOPURINOL RIBOSIDE] | 0.1953
46 | CS(=O)(=O)c1ccc(C(=O)Nc2ccc(Cl)c(-c3ccccn3)c2)c(Cl)c1 [VISMODEGIB] | 0.5244
